The nature of assay [1]: stimulators of insulin release from INS-1E, primary screen, cell-based, 5 mM glucose, NPC library (AID 1117329). Conditions: rat INS-1E insulin secretion, at 10 µM, stronger effect = higher value.
Assay [2] is described as follows: growth inhibition of GSK3B-pretreated HCT116 cells – cell-based, CellTiter-Glo, 0.2 to 20 µM (AID 1117336;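 active = compounds lowering colon cancer cell viability after pretreatment blocking the GSK3B kinase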). The note with it: HCT116 viability after GSK3B inhibitor, at 20 µM, stronger effect = higher value. A general note: In ATP-based viability assays light output follows the ATP content of the culture.
Assay [3] can be described thus: inhibition of endothelial tube formation, primary screen, imaging, VEGF stimulated, CD31 staining, tube area, NPC library (AID 1117340;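 active = compound that reduces growth-factor-driven endothelial tube area in a mixed cell culture, no cutoff stated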). The note with it: VEGF-stimulated ADSC/ECFC co-culture, at 10 µM, stronger effect = higher value.
Assay [4] can be described thus: glucagon-like peptide 1 release enhancers, primary assay, NCI-H716 cell line, NPC library (AID 1117341;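 active = compound raises GLP1 secretion from the human gut endocrine cells, with no numeric limit stated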). The note with it: NCI-H716 cells, at 10 µM, stronger effect = higher value.
A short description of assay [5]: HCT116 colon cancer cell growth inhibition, primary screen, CellTiter-Glo luminescence, NPC library (AID 1117342;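 active = compounds that lower survival of HCT116 colon cancer cells in the luminescence readout, no numeric limit stated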). The note with it: at 20 µM (top of the series).
The nature of assay [6]: CellTiter-Glo luminescent readout of SW480 viability loss, NPC library primary (AID 1117343;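 active = compounds that lower viability of the colon cancer cells in the luminescence readout, with no numeric limit stated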). Conditions: CellTiter-Glo luminescence; at 20 µM (top of the series).
Assay [7] is described as follows: decreased DLD-1 cellular survival, CellTiter-Glo luminescent readout, NPC compound collection, primary HTS (AID 1117346;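 active = compounds that lower survival of DLD-1 colon cancer cells in the luminescence readout, no cutoff given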). The note with it: DLD-1 viability, CellTiter-Glo luminescence; at 20 µM (top of the series).
In assay [8] the target is 6-phosphogluconate dehydrogenase, decarboxylating (Homo sapiens) (UniProt P52209). The assay can be described thus: 6PGD enzyme inhibitors, primary screen, biochemical, human, recombinant enzyme, NADPH absorbance (AID 1159550;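 active = at least 20% inhibition of 6-phosphogluconate dehydrogenase activity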). The note with it: recombinant 6PGD, NADPH absorbance 341 nm; at 10 µM; stronger effect = higher value.
The nature of assay [9]: differential killing of epithelial or mesenchymal cells, primary screen, imaging, PC-3E GFP, TEM4-18 mCherry, co-culture (AID 1345086;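 active = compounds killing one labelled cell type while sparing the other, by normalised counts and ratio limits, not self-fluorescent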;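 for all read-outs here: cells exposed to compound for 72 h before imaging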;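 for red/green cell ratio (normalised): normalised mesenchymal count divided by normalised epithelial count so high means epithelial killing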). Conditions: imaging cell counts, at 1 µM; for red/green cell ratio (normalised): actives lie on both sides, counts scaled to control wells, 1 = unselective.
Setting [10] is: measured here: epithelial PC-3E GFP cell survival.
Setting [11] is: measured here: mesenchymal TEM4-18 mCherry cell survival.

SMILES strings stand for the structures. Calls of active or inactive are those of the source.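 Rule for the calls, unless noted: active = compound raises insulin release from rat beta cells at 5 mM glucose, no numeric limit stated; inactive = the rest.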

6-phosphogluconate dehydrogenase, decarboxylating (Homo sapiens), sequence (P52209 whole entry, looked up): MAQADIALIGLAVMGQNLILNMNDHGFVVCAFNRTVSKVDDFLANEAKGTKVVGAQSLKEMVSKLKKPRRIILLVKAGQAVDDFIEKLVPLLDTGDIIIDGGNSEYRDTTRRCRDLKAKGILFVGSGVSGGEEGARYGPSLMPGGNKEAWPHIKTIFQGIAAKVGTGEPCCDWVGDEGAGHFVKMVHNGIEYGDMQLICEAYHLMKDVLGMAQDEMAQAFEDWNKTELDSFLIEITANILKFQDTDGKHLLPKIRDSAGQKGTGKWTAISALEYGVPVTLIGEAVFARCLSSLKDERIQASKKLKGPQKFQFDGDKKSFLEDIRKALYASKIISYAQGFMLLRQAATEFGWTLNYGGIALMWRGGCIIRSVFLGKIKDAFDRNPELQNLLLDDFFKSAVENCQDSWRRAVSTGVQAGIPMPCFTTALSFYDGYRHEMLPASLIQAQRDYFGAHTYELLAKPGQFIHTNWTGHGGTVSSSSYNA

The inhibition is the change of the read-out against control, counted positive when it falls. As for `Cc1cc(O)cc(C)c1Cl`, in assay [1], the insulin secretion stimulation is 2% (inactive). Further, the viability decrease in assay [2] is -11% (inactive). In addition, in [3], the tube area decrease was -5.3% (inactive). For the same compound, the GLP1 secretion stimulation in [4] is -2% (inactive). Also, the inhibition of viability in assay [5] is 18.1% (inactive). Besides, the viability decrease (inhibition) is 28.5% (inactive) in [6] and 9.3% (inactive) in assay [7]. Moreover, the inhibition in [8] is 0.336% (inactive). Besides, the red/green cell ratio (normalised) in [9] is 1.31 (inactive). The results for the normalised cell number in assay [9] (setting [10]) and in assay [9] (setting [11]) were 0.7 and 0.93, respectively.
As to `CCC(=O)O[C@H]1[C@H](O[C@@H]2[C@@H](C)[C@H](O[C@H]3C[C@@](C)(OC)[C@@H](O)[C@H](C)O3)[C@@H](C)C(=O)O[C@H](CC)[C@@](C)(O)[C@H](O)[C@@H](C)C(=O)[C@H](C)C[C@@]2(C)O)O[C@H](C)C[C@@H]1N(C)C`, the insulin secretion stimulation in assay [1] is -1.7% (inactive). In addition, the viability decrease in [2] was -28.1% (inactive). The tube area decrease in assay [3] was 5.5% (inactive). The GLP1 secretion stimulation in assay [4] was -0.1% (inactive). The inhibition of viability in [5] is 3.15% (inactive). Besides, the results for the viability decrease (inhibition) in assay [6] and in assay [7] were 13.9% (inactive) and -12.4% (inactive), respectively. Further, in assay [8], the inhibition is 1.5% (inactive). Further, the red/green cell ratio (normalised) in assay [9] is 1.04 (inactive). Besides, the normalised cell number in assay [9] (setting [10]) was determined as 1.08; in [9] (setting [11]), 1.12.
`CC1CCC(NC(=O)N(CCCl)N=O)CC1` (centres undefined): the insulin secretion stimulation in [1] is 2% (inactive). For the same compound, in assay [2], the viability decrease was -24.4% (inactive). Further, the tube area decrease in assay [3] was 25.1% (inactive). For the same compound, the GLP1 secretion stimulation in assay [4] was 1.7% (inactive). For the same compound, the inhibition of viability in assay [5] is -2.27% (inactive). Besides, the viability decrease (inhibition) in [6] is 12.6% (inactive); in assay [7], -14.1% (inactive). In addition, the inhibition in assay [8] is 2.66% (inactive). Also, the red/green cell ratio (normalised) in assay [9] is 1.17 (inactive). The figures for the normalised cell number in assay [9] (setting [10]) and in [9] (setting [11]) were 1.17 and 1.37, respectively.
Turning to `CCCCC1C(=O)N(c2ccccc2)N(c2ccc(O)cc2)C1=O` (centres undefined), the insulin secretion stimulation in assay [1] is -0.2% (inactive). For the same compound, in assay [2], the viability decrease was 6.7% (inactive). Besides, the tube area decrease in assay [3] is 50.3% (active). For the same compound, in [4], the GLP1 secretion stimulation was 12.4% (inactive). Further, the inhibition of viability in assay [5] is 57.7% (active). In addition, the results for the viability decrease (inhibition) in assay [6] and in assay [7] were 124% (active) and 101% (active), respectively. In assay [8], the inhibition was -5.96% (inactive). The red/green cell ratio (normalised) in assay [9] is 1.01 (inactive). Besides, the results for the normalised cell number in assay [9] (setting [10]) and in [9] (setting [11]) were 1.07 and 1.08, respectively.
`COc1ccc(NS(=O)(=O)c2ccc(N)cc2)nn1`: the insulin secretion stimulation in assay [1] is 0.2% (inactive). For the same compound, the viability decrease in assay [2] was -9.5% (inactive). The tube area decrease in [3] was 14% (inactive). Also, the GLP1 secretion stimulation in assay [4] was 0.3% (inactive). The inhibition of viability in assay [5] was -7.97% (inactive). Besides, the figures for the viability decrease (inhibition) in assay [6] and in [7] were 2.4% (inactive) and -8.6% (inactive), respectively. Further, the inhibition in assay [8] is -7.32% (inactive). Further, the red/green cell ratio (normalised) in assay [9] was 1.05 (inactive). The normalised cell number in assay [9] (setting [10]) worked out at 0.94; in assay [9] (setting [11]), 0.98.
For `C=CCSCC1Nc2cc(Cl)c(S(N)(=O)=O)cc2S(=O)(=O)N1` (centres undefined), in [1], the insulin secretion stimulation is -0.2% (inactive). In addition, in [2], the viability decrease is -11% (inactive). For the same compound, the tube area decrease in assay [3] is -0.7% (inactive). In addition, the GLP1 secretion stimulation in [4] was 0.1% (inactive). Further, the inhibition of viability in assay [5] was 3.27% (inactive). Further, the results for the viability decrease (inhibition) in assay [6] and in assay [7] were -6.2% (inactive) and 1.8% (inactive), respectively. The inhibition in assay [8] was 5.8% (inactive). Moreover, in [9], the red/green cell ratio (normalised) is 1.09 (inactive). The normalised cell number in [9] (setting [10]) is 1.09; in [9] (setting [11]), 1.19.
For `C[C@](N)(Cc1ccc(O)cc1)C(=O)O`, the insulin secretion stimulation in assay [1] is -0.1% (inactive). In assay [2], the viability decrease was 0.3% (inactive). In addition, in assay [3], the tube area decrease is -8.2% (inactive). For the same compound, the GLP1 secretion stimulation in assay [4] was 1.3% (inactive). Further, in assay [5], the inhibition of viability was -15.1% (inactive). The viability decrease (inhibition) in assay [6] is 42.1% (inactive); in assay [7], -1.1% (inactive). Further, the inhibition in assay [8] was -7.56% (inactive). In addition, in [9], the red/green cell ratio (normalised) is 0.89 (inactive). Also, the normalised cell number in [9] (setting [10]) came out at 1.18; in assay [9] (setting [11]), 1.05.
With `COc1ccc(C(=O)c2ccccc2)c(O)c1`, the insulin secretion stimulation in assay [1] was -2.9% (inactive). The viability decrease in [2] is -5.25% (inactive). In addition, in assay [3], the tube area decrease was 6.3% (inactive). The GLP1 secretion stimulation in [4] is 0.5% (inactive). For the same compound, the inhibition of viability in assay [5] is 14.4% (inactive). The values for the viability decrease (inhibition) in [6] and in [7] were 3.3% (inactive) and -0.05% (inactive), respectively. The inhibition in assay [8] was -7.36% (inactive). Besides, the red/green cell ratio (normalised) in [9] was 0.94 (inactive). For the same compound, the normalised cell number in [9] (setting [10]) turned out to be 1.15; in assay [9] (setting [11]) it was 1.08.
As to `CN1CCCN=C1COC(=O)C(O)(c1ccccc1)C1CCCCC1` (centres undefined), the insulin secretion stimulation in [1] was 16.3% (inactive). The viability decrease in [2] is -83% (inactive). Moreover, in assay [3], the tube area decrease is -29% (inactive). Besides, the GLP1 secretion stimulation in assay [4] is 4.8% (inactive). The inhibition of viability in assay [5] was 19.6% (inactive). In addition, the viability decrease (inhibition) in assay [6] was 67.3% (active); in assay [7] it was 33.9% (inactive). Also, the inhibition in [8] was 6.35% (inactive). In assay [9], the red/green cell ratio (normalised) was 1.18 (inactive). For the same compound, the values for the normalised cell number in assay [9] (setting [10]) and in [9] (setting [11]) were 1.21 and 1.43, respectively.
For `CC(=O)OC(C)C[N+](C)(C)C` (centres undefined), the insulin secretion stimulation in assay [1] was -0.3% (inactive). Moreover, the viability decrease in assay [2] is -1.9% (inactive). In assay [3], the tube area decrease is 4.4% (inactive). In addition, in [4], the GLP1 secretion stimulation is 5.7% (active). In [5], the inhibition of viability was -6.13% (inactive). Moreover, the viability decrease (inhibition) in [6] is -21.3% (inactive); in [7], -8.2% (inactive). Also, the inhibition in [8] was 19.2% (inactive). In assay [9], the red/green cell ratio (normalised) was 1.16 (inactive). The normalised cell number in assay [9] (setting [10]) was determined as 0.97; in assay [9] (setting [11]), 1.13.
Consider `CCCCC(CC)CN=C(N)NC(N)=NCCCCCCN=C(N)NC(N)=NCC(CC)CCCC` (centres undefined), for which the insulin secretion stimulation in assay [1] is 22.3% (active). Besides, the viability decrease in assay [2] was 99.1% (active). The tube area decrease in [3] was 108% (active). For the same compound, in [4], the GLP1 secretion stimulation was 0% (inactive). Moreover, in assay [5], the inhibition of viability was 99.6% (active). Further, the viability decrease (inhibition) in [6] is 97% (active); in assay [7] it was 102% (active). The inhibition in [8] was -3.86% (inactive). Further, in assay [9], the red/green cell ratio (normalised) was 0.85 (inactive). Moreover, the results for the normalised cell number in [9] (setting [10]) and in [9] (setting [11]) were 1.19 and 1.01, respectively.
For the compound `NC(=O)NC(=O)Cc1ccccc1`, the insulin secretion stimulation in assay [1] is 1.3% (inactive). Further, the viability decrease in assay [2] is -10.2% (inactive). Also, the tube area decrease in assay [3] was 2.3% (inactive). For the same compound, the GLP1 secretion stimulation in assay [4] is -2.2% (inactive). For the same compound, in assay [5], the inhibition of viability was -3.67% (inactive). The viability decrease (inhibition) in [6] is 38.8% (inactive); in assay [7] it was -11.6% (inactive). Besides, the inhibition in assay [8] is 7.97% (inactive). In addition, the red/green cell ratio (normalised) in assay [9] was 1.02 (inactive). For the same compound, the normalised cell number in [9] (setting [10]) is 1.19; in [9] (setting [11]), 1.21.
Take `O=C(COc1ccc(Cl)cc1)N1CCN(Cc2ccc3c(c2)OCO3)CC1`: the insulin secretion stimulation in assay [1] was 2.3% (inactive). Besides, the viability decrease in assay [2] is 54% (active). Besides, in [3], the tube area decrease is 3.4% (inactive). Moreover, in assay [4], the GLP1 secretion stimulation is 0.1% (inactive). The inhibition of viability in assay [5] is 53.7% (active). The results for the viability decrease (inhibition) in [6] and in assay [7] were 56.1% (active) and 52.6% (active), respectively. Also, the inhibition in assay [8] is 11.5% (inactive). Moreover, the red/green cell ratio (normalised) in assay [9] was 0.96 (inactive). Further, the normalised cell number in [9] (setting [10]) worked out at 0.94; in assay [9] (setting [11]) it was 0.9.
As to `Nc1ncnc2nc[nH]c12`, the insulin secretion stimulation in assay [1] was -0.3% (inactive). The viability decrease in [2] was -4.6% (inactive). The tube area decrease in [3] is -30.5% (inactive). The GLP1 secretion stimulation in assay [4] is -1.7% (inactive). Also, the inhibition of viability in [5] was -30.2% (inactive). Besides, the viability decrease (inhibition) was -59.6% (inactive) in assay [6] and -23.8% (inactive) in assay [7]. Further, in [8], the inhibition was 2.63% (inactive). Besides, the red/green cell ratio (normalised) in [9] is 1.1 (inactive). Also, the values for the normalised cell number in assay [9] (setting [10]) and in [9] (setting [11]) were 1.11 and 1.22, respectively.

For the origin of these results see PubChem BioAssay.
